Screening data as filed in PubChem BioAssay.
ELG1 repair inh: ELG1-dependent DNA repair inhibition; HEK293T ELG1-luciferase reporter, luminescence, 16 h; DNA damage induced by 5-fluorouridine; Potency, µM (doses to about 46.1 µM), for the others: at the top dose activity change, negative = inhibition, hits mostly inhibitors; 330,000 compounds, 2.3% hits; AID 504467; further: nearly all actives have a fitted effect of over 55% in size
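Step one: seed 2,000 cells per well. Step two: pin-transfer compound or DMSO alongside 5-fluorouridine. Step three: incubate 16 hr, 37 °C, 5% CO2. Step four: add ONE-Glo, wait 30 min, read luminescence.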
DT40 TDP1 CPT: DT40-hTDP1 cell growth loss with CPT; Potency, µM (titrated, usually from 46.2 µM), without a hit: at the top dose activity change, negative = growth inhibition, hits mostly inhibitors; chicken DT40 Tdp1-/-;hTDP1 cells + 20 nM CPT, ATP luminescence, 48 h; AID 686979; 420,000 compounds, 12% hits; further: nearly all actives have a fitted effect of over 55% in size
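Chicken DT40 Tdp1-/- cells complemented with human TDP1, 400 cells/well, exposed to compounds plus 20 nM camptothecin for at least 48 h at 37 C; viability read as ATP content by CellTiter-Glo luminescence.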
Gal4-VP16 FLuc: counter-screen for ROR gamma inhibitors: Gal4-VP16 reporter | Drosophila S2 Gal4-VP16 UAS-luciferase, luminescence, 20 h | Potency, µM (doses to about 53.6 µM), for the others: at the top dose activity, negative = inhibition, hits mostly inhibitors | 310,000 compounds, 3.5% hits;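 further: Gal4-VP16 expression switched on by copper sulfate through the metallothionein promoter; nearly all actives have a fitted effect of over 50% in size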
ALOX12 inh: blocks human arachidonate 12S-lipoxygenase; P18054; 580,000 compounds, 1.1% hits; Potency, µM (titrated, usually from 108 µM), for the others: at the top dose activity change, negative = inhibition, hits mostly inhibitors; AID 1671190; purified 12hLO, xylenol orange hydroperoxide absorbance
Target sequence (P18054 whole entry, looked up): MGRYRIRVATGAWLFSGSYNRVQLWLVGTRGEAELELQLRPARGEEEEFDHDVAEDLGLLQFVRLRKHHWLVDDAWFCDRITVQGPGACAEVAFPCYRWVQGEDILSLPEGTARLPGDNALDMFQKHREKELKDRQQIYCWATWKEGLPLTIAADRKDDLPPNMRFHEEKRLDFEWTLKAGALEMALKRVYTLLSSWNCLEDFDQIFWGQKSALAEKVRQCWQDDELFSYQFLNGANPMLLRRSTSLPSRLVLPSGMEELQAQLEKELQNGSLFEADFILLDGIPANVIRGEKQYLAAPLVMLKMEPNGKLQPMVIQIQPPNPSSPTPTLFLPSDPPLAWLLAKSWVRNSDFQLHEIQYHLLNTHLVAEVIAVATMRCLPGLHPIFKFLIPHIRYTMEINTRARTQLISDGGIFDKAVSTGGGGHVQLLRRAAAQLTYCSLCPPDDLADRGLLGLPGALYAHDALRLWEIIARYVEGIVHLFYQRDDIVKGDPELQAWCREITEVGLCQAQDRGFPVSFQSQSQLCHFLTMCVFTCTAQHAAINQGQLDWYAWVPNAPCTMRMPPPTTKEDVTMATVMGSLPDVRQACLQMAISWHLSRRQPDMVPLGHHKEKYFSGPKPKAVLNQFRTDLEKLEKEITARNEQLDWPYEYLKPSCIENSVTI
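Purified human 12hLO at 150 nM in 25 mM Hepes, 0.01% Triton X-100, pH 7.0, preincubated 15 min at room temperature with compound. Reaction started with 40 uM arachidonic acid, 30 min at room temperature. Hydroperoxide measured by Fe-xylenol orange, 573/405 nm absorbance ratio.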
RORgamma inh: inhibitors of mouse ROR gamma transcriptional activity. AID 2551. Drosophila S2 Gal4-RORgamma UAS-luciferase reporter, 20 h. P51450. 310,000 compounds, 5.4% hits. Potency, µM (top dose mostly 53.6 µM), for the others: top-dose activity change, negative = inhibition, usual class: inhibitors; further: nearly all actives have a fitted effect of over 60% in size
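A Gal4/UAS one-hybrid system in insect cells: metallothionein-promoter Gal4–ROR gamma fusion plus Photinus luciferase reporter. Copper sulfate 700 uM final, 20 hr ambient incubation, luminescent detection after 10 min with reagent.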
DT40 TDP1 no CPT: qHTS for Inhibitors of human tyrosyl-DNA phosphodiesterase 1 (TDP1): qHTS in cells in absence of CPT | DT40 Tdp1-/- hTDP1 cells, no CPT, ATP luminescence, 48 h | Potency, µM (top dose mostly 46.2 µM), for inactives: at the highest dose activity change, negative = growth inhibition, most hits filed as inhibitors | 420,000 compounds, 15% hits | AID 686978, 2013; further: nearly all actives have a fitted effect of over 55% in size
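Readout: luminescence from CellTiter-Glo after 30 min in the dark at RT. Cells: DT40 Tdp1-/- with stable hTDP1, 400/well. Exposure: compounds alone, ≥48 hr, 37 °C.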
Starred values were filed as active, the others as inactive; ? = inconclusive; · = no result shown; ! = repeats disagree; [ ] = remark or other dose. Compounds with a hit are over-represented: about 15% of the library has one in this group of screens. The call rests on the fitted dose curve; in most records, active means well fitted curve in the direction sought with a large enough effect; inconclusive means small, poorly fitted or top-dose-only effect, or another doubt; inactive means no such curve, though single readings can be large; an effect the other way counts as inactive or inconclusive. On the % scale 0 is the no-effect control and ±100 the full control effect; potency means the concentration at half of the fitted maximal effect.

SMILES	ELG1 repair inh	DT40 TDP1 CPT	Gal4-VP16 FLuc	ALOX12 inh	RORgamma inh	DT40 TDP1 no CPT
Cc1[nH]c2ccccc2c1C(O)CN1CCN(c2cccc(C(F)(F)F)c2)CC1 (configuration not stated)	15µM*	23µM*	-17%	?	2%	18µM*
CCc1ccc(Nc2nnc(SCC(=O)Nc3ccnn3C3CCCC3)s2)cc1	·	·	·	-1%	·	·
CCSc1ncc(Cl)c(C(=O)Nc2ccccc2Cl)n1	-4%	-13%	16%	0%	2%	?
CCOC(=O)N1CCc2c(sc(NC(=O)c3ccc(S(=O)(=O)N4CCCC4)cc3)c2C#N)C1	16µM*	21µM*	?	?	?	15µM*
CC1CCN(Cc2c(C(=O)N/N=C/c3cccc(Cl)c3)nnn2-c2nonc2N)CC1	1%	?	-9%	-9%	2%	?
COc1ccc(-c2nc(Cn3c(SCc4ccccc4F)nc4cccnc43)c(C)o2)cc1	·	?	·	-5%	·	?
O=C(c1ccccc1C(F)(F)F)N1CCN(S(=O)(=O)c2ccccc2)CC1	21µM*	2%	-5%	-6%	10%	-7%
CCC[C@@H]1O[C@@H]2C[C@@H]3[C@H]4CCC5=CC(=O)C=C[C@@]5(C)[C@H]4[C@H](O)C[C@@]3(C)[C@@]2(C(=O)CO)O1	·	·	-2%[17 µM]	·	-31%[16.9 µM]	·
CC(C)c1ccc(S(=O)(=O)/N=C2/C=C(Sc3ncn[nH]3)C(=O)c3ccccc32)cc1	6.5µM*	2.6µM*	-5%	·	?	3.3µM*
Cc1c(NC(=O)/C(C#N)=C/c2ccccc2)c(=O)n(-c2ccccc2)n1C	12%	6%	-16%	-4%	-16%	-1%
CC(Cc1cccs1)NC(=S)Nc1ccc(Cl)c(Cl)c1 (configuration not stated)	14%	21µM*	?	32µM*	7.9µM*	?
Fc1ccc(NC(=S)NCCc2ccccn2)cc1	26%	4%	?	0%	10µM*	?
N#Cc1ccccc1OCc1ccc(-c2ccccc2C#N)cc1	·	·	·	-22%	·	·
O=C(CCN1C(=O)c2ccccc2C1=O)NC(=S)Nc1cccc(Cl)c1	-1%	-22%	?	-12%	11µM*	-19%
CCc1ccc(CC)c(C(=O)Cn2c(Cl)nc3c2c(=O)n(C)c(=O)n3C)c1	·	·	·	-1%	·	·
CCCCNS(=O)(=O)c1ccc2nc(NC(=O)c3cccnc3)sc2c1	·	?	·	5%	·	?
CC(C)[C@]1(O)CN(C(=O)Cn2[nH]c3ccccc3c2=O)C[C@H]1C	·	·	·	-1%	·	·
Cc1ccc(S(=O)(=O)c2nc(-c3ccccc3)oc2SCC(=O)NCC2CCCO2)cc1 (configuration not stated)	-7%	?	10%	6%	?	?
O=C(NCCCN1CCCCC1)c1ccc2c(c1)sc1nc(-c3ccc(F)cc3)cn12	·	4.1µM*	·	?	·	2.3µM*
Cc1cc(NC(=O)COC(=O)C2(c3ccccc3)CC2)no1	·	·	·	-25%	·	·
COc1ccc(-c2cnc3c(NC(C)=O)cc(-c4cccc(C(=O)N(C)C)c4)cn23)cc1OC	·	21µM*	·	-8%	·	13µM*
COc1cc(C(=O)Nc2ccc3c(c2)nc(C)n3C)cc(OC)c1OC	?	4.1µM*	-28%	0%	5%	3.3µM*
CCCCCC(C)NCc1sccc1C (configuration not stated)	·	·	·	0.45µM*	·	·
NC(N)=NN=Cc1ccnc2ccccc12	·	15µM*	·	?	·	?
